Inconclusive results are not listed. Activity calls are given as the source filed them. How the source made its calls: active means hit-call score of the fitted dose curve at least 0.9, where 1 is the maximum; inconclusive means response in the unintended direction; inactive means score below 0.9.
Assays:
[1] = TOX21_p53_BLA_p2_viability: Viability Assessment in the Tox21 HCT-116 p53 Agonism Beta-lactamase Assay, Phase 2 (AID 2283591);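 further: compound exposure lasted 16 h at 37 °C; actives lower the ATP signal meaning cytotoxicity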
Procedure, shortened: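 HCT116 p53-bla cells, 4000/well, dosed after 5 h plating (217-fold dilution of DMSO stocks) and incubated 16 h at 37C. Viability taken as cellular ATP by CellTiter-Glo luminescence after 30 min RT; signal loss marks cytotoxicity.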

[2] = target: Cellular tumor antigen p53 (Homo sapiens) (UniProt P04637); test: TOX21_p53_BLA_p2_ratio: Tox21 HCT-116 p53 Agonism Beta-lactamase Assay, Ratio, Phase 2 (AID 2283592)
Procedure, shortened: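 DMSO-normalized, positive-direction endpoint derived from the 460 nm/530 nm FRET ratio in HCT116 p53 beta-lactamase reporter cells exposed 16 h at 37C and loaded with CCF4-AM for 2 h.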

[3] = TOX21_p53_BLA_p3_viability: Viability Assessment in the Tox21 HCT-116 p53 Agonism Beta-lactamase Assay, Phase 3 (AID 2283593);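 further: cells exposed to compound for 16 h before reading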
Procedure, shortened: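 HCT116 cells, 4000/well, dosed 5 h after plating by pin transfer (217-fold dilution from DMSO stock) and incubated 16 h at 37C, 5% CO2. Viability read as ATP luminescence with CellTiter-Glo after 30 min at room temperature.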

[4] = target: Cellular tumor antigen p53 (Homo sapiens) (UniProt P04637); test: TOX21_p53_BLA_p3_ratio: Tox21 HCT-116 p53 Agonism Beta-lactamase Assay, Ratio, Phase 3 (AID 2283596)
Procedure, shortened: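 Cells were seeded at 4000/well, rested 5 h at 37C, then dosed with DMSO compound solutions (217-fold dilution) for 16 h. CCF4-AM substrate was loaded for 2 h at room temperature, and the 460/530 nm emission ratio was fitted for gain of signal versus DMSO.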

[5] = TOX21_p53_BLA_p4_viability: Viability Assessment in the Tox21 HCT-116 p53 Agonism Beta-lactamase Assay, Phase 4 (AID 2283597);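 further: hits lower the luminescence signal meaning cytotoxicity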
Procedure, shortened: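 In this multiplexed secondary endpoint, HCT116 cells (4000 per well, compound at 5 h, 16 h treatment) received CellTiter-Glo after the beta-lactamase read. Luminescence after 30 min RT reflects ATP, and falling signal marks cytotoxicity.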

[6] = target: Cellular tumor antigen p53 (Homo sapiens) (UniProt P04637); test: TOX21_p53_BLA_p4_ratio: Tox21 HCT-116 p53 Agonism Beta-lactamase Assay, Ratio, Phase 4 (AID 2283601)
Procedure, shortened: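 HCT-116 p53 beta-lactamase reporter cells (4000/well) preincubated 5 h, then compound (217-fold dilution of DMSO stock) for 16 h at 37C. CCF4-AM substrate added 2 h at room temperature; 460/530 nm emission ratio fitted upward versus DMSO.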

Measured: outcome

Chain of Cellular tumor antigen p53 (Homo sapiens) (P04637 whole entry, looked up): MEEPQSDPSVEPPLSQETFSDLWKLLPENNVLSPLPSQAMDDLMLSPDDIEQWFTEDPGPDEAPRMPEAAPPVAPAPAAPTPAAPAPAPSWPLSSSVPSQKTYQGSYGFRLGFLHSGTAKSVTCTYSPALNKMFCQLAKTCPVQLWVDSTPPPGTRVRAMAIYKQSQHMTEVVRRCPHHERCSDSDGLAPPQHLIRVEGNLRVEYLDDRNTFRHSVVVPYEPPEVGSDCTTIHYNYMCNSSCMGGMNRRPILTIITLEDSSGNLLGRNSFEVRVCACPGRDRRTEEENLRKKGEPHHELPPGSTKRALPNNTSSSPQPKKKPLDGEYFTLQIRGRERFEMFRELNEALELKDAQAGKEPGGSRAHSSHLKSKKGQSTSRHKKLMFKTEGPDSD

O
inactive: all assays above

Reference: PubChem BioAssay (EPA / NIEHS)
